Records with an inconclusive call do not appear. Entries that show only a call come without a potency. The source made the active and inactive calls. Calls come from the whole dose curve; as a rule, active = well fitted curve in the direction sought with a large enough effect; inconclusive = small, poorly fitted or top-dose-only effect, or another doubt; inactive = no such curve, though single readings can be large; an effect the other way counts as inactive or inconclusive.
Target: Glutaminase kidney isoform, mitochondrial (Homo sapiens) (UniProt O94925)
Assay: qHTS for Inhibitors of Glutaminase (GLS): LOPAC Validation (AID 624146); note: nearly all actives have a fitted effect of over 60% in size; note: potency is the fitted concentration of half-maximal effect
Conditions: glutaminase enzyme activity inhibition; series mostly up to 46.1 µM
Procedure, shortened: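 hKGA in 45 mM KH2PO4 (pH 8.2), 0.02% Tween-20 with compound, then 1mM L-Glutamine (stock as added) plus glutamate oxidase/HRP/Amplex red coupling mix. Fluorescence read initially and after 30 min at RT; signal change reflects glutamate formation.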

Chain of Glutaminase kidney isoform, mitochondrial (Homo sapiens) (O94925 whole entry, looked up, canonical isoform): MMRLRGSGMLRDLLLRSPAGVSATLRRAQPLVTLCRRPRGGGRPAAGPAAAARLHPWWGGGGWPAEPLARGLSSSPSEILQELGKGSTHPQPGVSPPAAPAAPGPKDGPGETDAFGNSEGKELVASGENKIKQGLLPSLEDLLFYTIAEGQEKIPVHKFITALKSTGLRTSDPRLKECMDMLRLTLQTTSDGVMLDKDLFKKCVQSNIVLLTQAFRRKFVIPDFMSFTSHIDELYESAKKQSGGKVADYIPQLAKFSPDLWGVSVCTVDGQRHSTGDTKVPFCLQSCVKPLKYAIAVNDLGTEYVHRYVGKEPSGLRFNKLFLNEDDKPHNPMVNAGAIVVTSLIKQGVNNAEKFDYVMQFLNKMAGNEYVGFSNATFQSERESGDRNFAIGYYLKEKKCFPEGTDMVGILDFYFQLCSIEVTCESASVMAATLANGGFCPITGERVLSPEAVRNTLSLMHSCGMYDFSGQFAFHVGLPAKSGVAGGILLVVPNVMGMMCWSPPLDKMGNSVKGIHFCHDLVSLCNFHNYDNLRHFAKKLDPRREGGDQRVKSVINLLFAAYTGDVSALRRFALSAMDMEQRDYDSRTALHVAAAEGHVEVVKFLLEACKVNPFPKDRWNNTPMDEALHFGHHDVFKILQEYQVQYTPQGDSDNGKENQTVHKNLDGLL

SMILES | Potency
CC(C)(O)[C@@H]1C2OC(=O)[C@@H]1[C@]1(O)C[C@H]3O[C@]34C(=O)O[C@H]2[C@]14C (tested in a mixture with another compound) | inactive
CCn1cnc2c(Nc3cccc(Cl)c3)nc(N[C@@H]3CCCC[C@@H]3N)nc21 | inactive
NC(=O)COc1c(F)cc(SCCNS(=O)(=O)c2ccccc2)cc1F | inactive
CCCN1CCc2cccc3c2[C@H]1Cc1ccc(O)c(O)c1-3 | 1.41 µM (active)
C=CCN1C[C@@H](C)N([C@H](c2ccc(C(=O)N(CC)CC)cc2)c2cccc(OC)c2)C[C@@H]1C | inactive
CCCN(CCC)CCc1c[nH]c2ccc(C(N)=O)cc12 | inactive
CCCn1c(=O)c2[nH]c(C3CCCC3)nc2n(CCCOC(=O)c2ccc(S(=O)(=O)F)cc2)c1=O | inactive
Clc1cc(I)cc(Cl)c1NC1=NCCN1 | inactive
CCCN1CCC[C@@H](c2cccc(O)c2)C1 | inactive
N=C(N)c1ccc(CS(=O)(=O)F)cc1 | inactive
NCCc1ccc(S(=O)(=O)F)cc1 | inactive
NC(C(=O)O)c1cc(=O)[nH]o1 (configuration not stated) | inactive
COc1ccc2c(c1)/C(=C/c1cnc[nH]1)C(=O)N2 | inactive
O=[N+]([O-])/C=C/c1ccc2c(c1)OCO2 | 12.6 µM (active)
CC(C)(C)c1cc(C=C(C#N)C#N)cc(C(C)(C)C)c1O | 12.6 µM (active)
CCOC(=O)c1ncn2c1[C@@H]1CCCN1C(=O)c1cc(OC)ccc1-2 | inactive
N[C@@H](Cn1ccc(=O)[nH]c1=O)C(=O)O | inactive
C[C@@H]1O[C@@H](O[C@H]2C[C@@H](O)[C@]3(CO)[C@@H]4C(CC[C@]3(O)C2)[C@@]2(O)CC[C@H]([C@@H]3COC(=O)C3)[C@@]2(C)C[C@H]4O)[C@H](O)[C@H](O)[C@H]1O (some centres not stated) | inactive
C=CCN1CCc2cccc3c2[C@H]1Cc1ccc(O)c(O)c1-3 | 0.891 µM (active)
OCc1cnc[nH]1 | inactive
CN1CCc2cc(O)cc3c2[C@H]1Cc1ccc(O)c(O)c1-3 | 2.24 µM (active)
CC(=O)OCC1=C(C(=O)O)N2C(=O)[C@@H](NC(=O)CCC[C@@H](N)C(=O)O)[C@H]2SC1 | inactive
CCCC[N+]1(C)C2CC(OC(=O)[C@H](CO)c3ccccc3)CC1C1OC12 (some centres not stated) | inactive
CN1C2CCC1CC(OC(c1ccccc1)c1ccccc1N)C2 (configuration not stated) | inactive
COc1cc(CC(C)N)c(OC)cc1I (configuration not stated) | inactive

Tested on: not listed separately
Assay: qHTS of Trypanosoma Brucei Inhibitors: LOPAC Validation (AID 624147)
Conditions: purified enzyme assay, luminescence, 45 min; series mostly up to 57.5 µM
Procedure, shortened: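 Luminescence from Kinase-Glo Plus, added after a 45-minute room-temperature reaction, served as the end-point read-out. The enzyme and substrate were preincubated with compound before ADP (130 uM final) initiated turnover. Concentration-effect curves came from normalized qHTS data.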

SMILES | Potency
CC(C)(O)[C@@H]1C2OC(=O)[C@@H]1[C@]1(O)C[C@H]3O[C@]34C(=O)O[C@H]2[C@]14C (tested in a mixture with another compound) | inactive
CCn1cnc2c(Nc3cccc(Cl)c3)nc(N[C@@H]3CCCC[C@@H]3N)nc21 | inactive
NC(=O)COc1c(F)cc(SCCNS(=O)(=O)c2ccccc2)cc1F | inactive
C=CCN1C[C@@H](C)N([C@H](c2ccc(C(=O)N(CC)CC)cc2)c2cccc(OC)c2)C[C@@H]1C | inactive
C[C@H](N)CN1CCc2ccc(Br)cc21 | inactive
CCCN(CCC)CCc1c[nH]c2ccc(C(N)=O)cc12 | inactive
CCCn1c(=O)c2[nH]c(C3CCCC3)nc2n(CCCOC(=O)c2ccc(S(=O)(=O)F)cc2)c1=O | inactive
Clc1cc(I)cc(Cl)c1NC1=NCCN1 | inactive
CCCN1CC[C@@H]2c3cc(O)ccc3CC[C@@H]21 | inactive
c1ccc2c(N3CCNCC3)cccc2c1 | inactive
CCCN1CCC[C@@H](c2cccc(O)c2)C1 | inactive
N=C(N)c1ccc(CS(=O)(=O)F)cc1 | inactive
NCCc1ccc(S(=O)(=O)F)cc1 | inactive
NC(C(=O)O)c1cc(=O)[nH]o1 (configuration not stated) | inactive
CCCCCCCCCCCCCC(=O)O[C@@H]1[C@@H](C)[C@@]2(O)[C@@H](C=C(CO)C[C@@]3(O)C(=O)C(C)=C[C@@H]23)C2C(C)(C)[C@@]21OC(C)=O (some centres not stated) | inactive
CCCN(CCC)[C@H]1CCc2c(F)ccc(O)c2C1 | inactive

SMILES | Potency
COc1ccc2c(c1)/C(=C/c1cnc[nH]1)C(=O)N2 | inactive
NC(Cc1ccc(N(CCCl)CCCl)cc1)C(=O)O (configuration not stated) | inactive
CCOC(=O)c1ncn2c1[C@@H]1CCCN1C(=O)c1cc(OC)ccc1-2 | inactive
N[C@@H](Cn1ccc(=O)[nH]c1=O)C(=O)O | inactive
CCCN(CCC)CCc1ccc(O)c(O)c1 | inactive
N#C/C(=C/c1ccc(O)c(O)c1)C(N)=S | inactive
C[C@@H]1O[C@@H](O[C@H]2C[C@@H](O)[C@]3(CO)[C@@H]4C(CC[C@]3(O)C2)[C@@]2(O)CC[C@H]([C@@H]3COC(=O)C3)[C@@]2(C)C[C@H]4O)[C@H](O)[C@H](O)[C@H]1O (some centres not stated) | inactive
CCCN(CCC)[C@@H]1CCc2cccc(O)c2C1 | inactive
OCc1cnc[nH]1 | inactive
C[C@@H]1[C@@H]2Cc3ccc(O)cc3[C@@]1(C)CCN2CC1CC1 | inactive
CC(=O)OCC1=C(C(=O)O)N2C(=O)[C@@H](NC(=O)CCC[C@@H](N)C(=O)O)[C@H]2SC1 | inactive
C[N+]1(C)CCOC(O)(c2ccc(-c3ccc(C4(O)C[N+](C)(C)CCO4)cc3)cc2)C1 (configuration not stated) | inactive
CCCC[N+]1(C)C2CC(OC(=O)[C@H](CO)c3ccccc3)CC1C1OC12 (some centres not stated) | inactive
CN1C2CCC1CC(OC(c1ccccc1)c1ccccc1N)C2 (configuration not stated) | inactive
NNC(=O)c1ccc(O)cc1 | inactive
COc1cc(CC(C)N)c(OC)cc1I (configuration not stated) | inactive

— PubChem BioAssay (NCATS)
